# Reference: the supplement of paper PMC11624193, “Coupling cellular drug-target engagement to downstream pharmacology with CeTEAM” (Nature Communications, 2024)
# Values without a mark were called inactive.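 Rule for the calls: active = log2 fold change beyond 2 SD from the library mean after excluding viability outliers; inactive = within 2 SD.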
# Biological target: PARP1 L713F-nLuc biosensor (HCT116) (UniProt P09874)
# Experiment: PARP1 L713F-nLuc/akaLuc ratio relative to DMSO control (biosensor stabilization) (fold change); higher = more PARP1 biosensor stabilization (target engagement / stabilizer), active = hit call of the paper
# Settings: 24 h
# [1] = stock concentration (mM; final µM = stock mM x 1): 2
# [2] = stock concentration (mM; final µM = stock mM x 1): 10
# PARP1 L713F-nLuc biosensor (HCT116), sequence (P09874 whole entry L713F, looked up): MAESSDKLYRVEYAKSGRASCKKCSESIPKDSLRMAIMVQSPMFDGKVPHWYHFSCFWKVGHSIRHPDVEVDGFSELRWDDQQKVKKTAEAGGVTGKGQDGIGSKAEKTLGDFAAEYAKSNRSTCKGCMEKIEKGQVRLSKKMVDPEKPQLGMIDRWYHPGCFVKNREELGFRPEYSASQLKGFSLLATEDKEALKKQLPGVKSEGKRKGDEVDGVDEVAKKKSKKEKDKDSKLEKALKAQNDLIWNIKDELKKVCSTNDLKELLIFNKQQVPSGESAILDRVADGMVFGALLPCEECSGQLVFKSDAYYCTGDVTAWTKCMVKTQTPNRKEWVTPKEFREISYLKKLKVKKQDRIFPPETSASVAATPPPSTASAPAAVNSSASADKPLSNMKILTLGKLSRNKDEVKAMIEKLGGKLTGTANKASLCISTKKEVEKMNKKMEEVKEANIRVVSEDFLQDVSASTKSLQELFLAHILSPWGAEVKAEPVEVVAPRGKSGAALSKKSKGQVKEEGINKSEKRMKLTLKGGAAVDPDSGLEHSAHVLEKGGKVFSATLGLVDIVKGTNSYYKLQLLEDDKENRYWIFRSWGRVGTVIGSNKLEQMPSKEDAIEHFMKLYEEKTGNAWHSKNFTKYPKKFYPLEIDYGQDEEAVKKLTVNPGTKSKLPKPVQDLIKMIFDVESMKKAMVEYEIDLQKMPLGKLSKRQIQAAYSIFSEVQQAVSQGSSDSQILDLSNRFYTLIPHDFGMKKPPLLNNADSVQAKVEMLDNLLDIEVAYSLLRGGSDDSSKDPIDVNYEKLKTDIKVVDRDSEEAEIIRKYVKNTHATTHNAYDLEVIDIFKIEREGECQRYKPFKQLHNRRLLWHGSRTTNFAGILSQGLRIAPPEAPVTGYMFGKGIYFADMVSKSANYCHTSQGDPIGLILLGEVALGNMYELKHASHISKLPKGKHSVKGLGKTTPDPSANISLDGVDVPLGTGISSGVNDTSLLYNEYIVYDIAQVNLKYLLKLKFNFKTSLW
structure (smiles),measurement,setting,value
CC(C)Cn1cnc2c(N)nc3ccccc3c21 [Imiquimod],PARP1 L713F-nLuc/akaLuc ratio,[1],1.02
CCn1cc(C(=O)O)c(=O)c2cc(F)c(N3CCNCC3)nc21 [Enoxacin (hydrate)],PARP1 L713F-nLuc/akaLuc ratio,stock concentration (mM; final µM = stock mM x 1): 9,0.596
CNC(=O)c1ccc(-c2cnc3ncc(Cc4ccc5ncccc5c4)n3n2)cc1F,PARP1 L713F-nLuc/akaLuc ratio,[1],0.95
C[C@@H](Oc1cc(-n2cnc3ccc(CN4CCN(C)CC4)cc32)sc1C(N)=O)c1ccccc1C(F)(F)F,PARP1 L713F-nLuc/akaLuc ratio,[2],0.601
Cc1cc(Nc2cc(N3CCN(C)CC3)nc(Nc3ccc([N+](=O)[O-])cc3)n2)n[nH]1,PARP1 L713F-nLuc/akaLuc ratio,[2],1.52
O=C(Nc1ccc(-c2ccnc(Nc3ccc(N4CCOCC4)cc3)n2)cc1)C1CCCN1 (stereo not drawn),PARP1 L713F-nLuc/akaLuc ratio,[2],0.659
C=CC(=O)Nc1cccc(Oc2nc(Nc3ccc(N4CCN(C)CC4)cc3)nc3ccsc23)c1,PARP1 L713F-nLuc/akaLuc ratio,[2],1.03
COc1ccc(C(NC(=O)c2cnc(-c3cccnn3)[nH]c2=O)c2ccc(OC)cc2)cc1,PARP1 L713F-nLuc/akaLuc ratio,[2],0.884
Cc1[nH]n(-c2ccccc2)c(=O)c1N=Nc1ccc(N2CCOCC2)cc1,PARP1 L713F-nLuc/akaLuc ratio,[2],1.04
NC(=O)C1CCN(CC(=O)Nc2ccc(Br)cc2)CC1,PARP1 L713F-nLuc/akaLuc ratio,[2],0.965
CO[C@@H](C(=O)N1Cc2[nH]nc(NC(=O)c3ccc(N4CCN(C)CC4)cc3)c2C1)c1ccccc1 [Danusertib],PARP1 L713F-nLuc/akaLuc ratio,[2],0.752
COc1cc(C(=O)N2C[C@H](N)CC[C@@H]2C)cc2nc(-c3cc4cccnc4n3CC3CC3)n(C)c12 [BMS-P5 (free base)],PARP1 L713F-nLuc/akaLuc ratio,[2],0.878
O=C(Nc1cc(Cl)cc(Cl)c1)Nc1cc(Cl)cc(Cl)c1,PARP1 L713F-nLuc/akaLuc ratio,[2],1.29
